LEDGF integ inh: blockers of LEDGF/p75-dependent integrase strand transfer – biochemical, TR-FRET, high throughput, primary screen. HIV-1 integrase (with human LEDGF/p75). TR-FRET IN-LEDGF/p75 DNA integration, Eu/Cy5. inhibition, % at 3.7 µM. hit rate 0.64% among 370,000. AID 743269, 2014;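 active means inhibition above the screen-wide mean plus 3 SD, cut at about 13% in these data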;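 further: signal is the Cy5 over europium emission ratio at 671 and 618 nm; 0% = plate median of compound wells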
PLCb3 inh: human PLC-beta3 inhibitors, primary screen, biochemical, fluorescence. 1-phosphatidylinositol 4,5-bisphosphate phosphodiesterase beta-3 (Homo sapiens), Q01970. Purified PLC-beta3, fluorogenic substrate. inhibition, % at 12.2 µM. hit rate 0.18% among 370,000; in the data active means inhibition above about 11%;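 further: 0% = median of compound wells on plate and 100% = full blocker control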
MBD2 inh: inhibitors of MBD2 binding to methylated DNA, primary screen, biochemical, TR-FRET, DNA-binding domain, human; inhibition, % at 4.4 µM; MBD2 binding to methylated oligonucleotide; hit rate 0.31% among 370,000; in the data active means inhibition above about 13%
UHRF1 binding: UHRF1 methylated DNA binding inhibitors, primary screen, counter-screen for MBD2 inhibitor project, biochemical, TR-FRET, human UHRF1, single concentration. UHRF1 binding to methylated oligo. inhibition, % at 4.4 µM. hit rate 0.75% among 370,000; in the data active means inhibition above about 21%;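 further: UHRF1 SRA domain binding a hemimethylated CpG hairpin DNA probe; 0% = median of test compound wells and 100% = reference inhibitor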
PLCg1 inh: PLC-gamma1 enzyme inhibitors, primary screen, biochemical, fluorescence, purified enzyme | 1-phosphatidylinositol 4,5-bisphosphate phosphodiesterase gamma-1 (Homo sapiens), P19174 | fluorogenic substrate | inhibition, % at 12.2 µM | hit rate 0.84% among 370,000; in the data active means inhibition above about 9.5%
Target sequence (P19174 whole entry, looked up): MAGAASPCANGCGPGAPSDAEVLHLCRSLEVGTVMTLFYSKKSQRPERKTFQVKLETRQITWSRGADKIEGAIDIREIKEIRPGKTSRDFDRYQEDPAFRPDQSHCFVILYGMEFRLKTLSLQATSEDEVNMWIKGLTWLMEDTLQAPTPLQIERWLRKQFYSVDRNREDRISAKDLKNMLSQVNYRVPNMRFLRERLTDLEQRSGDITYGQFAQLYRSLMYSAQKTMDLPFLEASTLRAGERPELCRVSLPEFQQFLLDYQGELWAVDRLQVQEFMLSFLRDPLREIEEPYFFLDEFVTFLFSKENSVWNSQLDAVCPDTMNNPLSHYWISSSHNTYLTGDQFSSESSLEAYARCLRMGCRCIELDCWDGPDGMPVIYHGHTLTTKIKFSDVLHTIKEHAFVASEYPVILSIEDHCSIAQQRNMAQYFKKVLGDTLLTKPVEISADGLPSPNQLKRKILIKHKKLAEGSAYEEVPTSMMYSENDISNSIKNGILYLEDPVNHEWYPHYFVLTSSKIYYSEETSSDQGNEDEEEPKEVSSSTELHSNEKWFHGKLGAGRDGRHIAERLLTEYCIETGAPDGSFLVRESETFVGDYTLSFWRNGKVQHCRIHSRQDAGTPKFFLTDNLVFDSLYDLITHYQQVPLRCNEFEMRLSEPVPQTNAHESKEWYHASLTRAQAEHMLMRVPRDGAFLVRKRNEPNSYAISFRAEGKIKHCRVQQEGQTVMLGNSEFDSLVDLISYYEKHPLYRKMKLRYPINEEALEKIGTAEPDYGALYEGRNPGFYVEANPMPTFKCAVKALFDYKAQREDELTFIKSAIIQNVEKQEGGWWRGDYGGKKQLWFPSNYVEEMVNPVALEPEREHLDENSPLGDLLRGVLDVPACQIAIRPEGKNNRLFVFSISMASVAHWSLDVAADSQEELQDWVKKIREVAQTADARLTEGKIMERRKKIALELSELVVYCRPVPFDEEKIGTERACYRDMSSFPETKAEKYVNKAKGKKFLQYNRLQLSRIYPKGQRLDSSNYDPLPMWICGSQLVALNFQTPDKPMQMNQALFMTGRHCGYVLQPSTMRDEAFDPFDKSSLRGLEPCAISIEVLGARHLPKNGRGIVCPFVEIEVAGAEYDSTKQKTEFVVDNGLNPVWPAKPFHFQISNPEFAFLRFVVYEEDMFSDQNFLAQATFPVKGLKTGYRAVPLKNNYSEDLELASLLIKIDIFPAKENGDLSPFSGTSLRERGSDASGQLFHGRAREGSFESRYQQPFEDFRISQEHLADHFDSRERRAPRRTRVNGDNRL
Starred values were filed as active, the others as inactive. Hits are enriched below; roughly 2.3% of the tested compounds scored in any of these assays.

Results for Fc1ccccc1-c1n[nH]c(=S)n1N=Cc1ccc(OCc2ccccc2)cc1 ?
LEDGF integ inh: -3; PLCb3 inh: -6; MBD2 inh: -3; UHRF1 binding: -3; PLCg1 inh: -6

How did CCn1c(SCc2nc3sc(C(=O)O)c(C)c3c(=O)[nH]2)nc2ccccc21 do in these assays?
LEDGF integ inh: 6; PLCb3 inh: -43; MBD2 inh: 7; UHRF1 binding: 25*; PLCg1 inh: -24

Results for Cc1cccc(C)c1NC(=O)CN(C1CCCCC1)S(C)(=O)=O ?
LEDGF integ inh: 0; PLCb3 inh: -2; MBD2 inh: 0; UHRF1 binding: 28*; PLCg1 inh: 4

Results for COC(=O)[C@H]1C[C@@]2(N3CCCC3)c3ccccc3N[C@H]2N1S(C)(=O)=O ?
LEDGF integ inh: -4; PLCb3 inh: -3; MBD2 inh: 2; UHRF1 binding: 0; PLCg1 inh: -3

What do the screens show for `COC(=O)c1ccc2nc(-c3ccc(OC)c(OC)c3)c(Cc3ccccc3C(F)(F)F)n2c1`?
LEDGF integ inh: 2; PLCb3 inh: -40; MBD2 inh: 5; UHRF1 binding: 24*; PLCg1 inh: -27

How did Cc1c[nH]c2cccc(-c3ccc(OCc4ccccc4)cc3)c12 do in these assays?
LEDGF integ inh: 0; PLCb3 inh: -4; MBD2 inh: 0; UHRF1 binding: 1; PLCg1 inh: -1

What do the screens show for `CN(C)CCOC(C)(c1ccccc1)c1ccccn1` (configuration not stated)?
LEDGF integ inh: 3; PLCb3 inh: 5; MBD2 inh: -1; UHRF1 binding: 66*; PLCg1 inh: 2

Results for CCS(=O)(=O)NCC(c1cccnc1)N1CCN(c2ccc(OC)cc2)CC1 (configuration not stated) ?
LEDGF integ inh: 1; PLCb3 inh: -1; MBD2 inh: 3; UHRF1 binding: 22*; PLCg1 inh: 1

Results for COC(=O)c1cc(-c2ccc(C(C)(C)C)cc2)c(=O)n2c1CCC2 ?
LEDGF integ inh: 3; PLCb3 inh: -7; MBD2 inh: -4; UHRF1 binding: 0; PLCg1 inh: -6

What do the screens show for `Cc1n[nH]c(C)c1S(=O)(=O)N1CCC(C(=O)O)CC1`?
LEDGF integ inh: -4; PLCb3 inh: -2; MBD2 inh: 10; UHRF1 binding: 21*; PLCg1 inh: 3

What do the screens show for `Cc1c(C(=O)Nc2ccc(Cl)cc2)c2ccccn2c1CCc1ccncc1`?
LEDGF integ inh: -4; PLCb3 inh: -283; MBD2 inh: 0; UHRF1 binding: 24*; PLCg1 inh: -282

How did NC(=O)C[n+]1cccc(CNC(=O)c2ccc(OC(F)F)cc2)c1 do in these assays?
LEDGF integ inh: -5; PLCb3 inh: -5; MBD2 inh: 4; UHRF1 binding: 77*; PLCg1 inh: 3

Results for Cc1ccc(-n2c(SCC(=O)N/N=C/C=C\c3ccccc3[N+](=O)[O-])nnc2-c2ccccc2)cc1 ?
LEDGF integ inh: 5; PLCb3 inh: 2; MBD2 inh: -7; UHRF1 binding: -2; PLCg1 inh: 3

How did Cc1ncc(CO)c(/C=N/NC(=O)c2cc(Br)ccc2O)c1O do in these assays?
LEDGF integ inh: -8; PLCb3 inh: -33; MBD2 inh: 0; UHRF1 binding: 24*; PLCg1 inh: -19

What do the screens show for `CCOc1ncccc1C(=O)N1CCN(S(=O)(=O)c2ccccc2)CC1`?
LEDGF integ inh: 0; PLCb3 inh: -2; MBD2 inh: 0; UHRF1 binding: 0; PLCg1 inh: 1

Results for COC(=O)[C@H]1C[C@@]2(n3ccc4ccccc43)c3ccccc3N(S(=O)(=O)c3ccccc3)[C@H]2N1C(=O)CNC1CCCCC1 ?
LEDGF integ inh: 0; PLCb3 inh: 0; MBD2 inh: 8; UHRF1 binding: 2; PLCg1 inh: 2

How did COc1ccc(CCNC(=O)CN(c2cccc([N+](=O)[O-])c2)S(C)(=O)=O)cc1 do in these assays?
LEDGF integ inh: 1; PLCb3 inh: 1; MBD2 inh: -2; UHRF1 binding: 38*; PLCg1 inh: 0

Results for COc1cccc(OC)c1NC(=O)OCCN1CCCC12CCC(c1ccccc1)CC2 (configuration not stated) ?
LEDGF integ inh: 4; PLCb3 inh: 0; MBD2 inh: 1; UHRF1 binding: 2; PLCg1 inh: 3

How did Cc1ccc(CN2CC(C(=O)NCCCn3nc(C)cc3C)CC2=O)cc1 (configuration not stated) do in these assays?
LEDGF integ inh: -5; PLCb3 inh: -4; MBD2 inh: 1; UHRF1 binding: 0; PLCg1 inh: -1

How did O=C(Nc1ccc2c(c1)OCCO2)c1ccccn1 do in these assays?
LEDGF integ inh: -4; PLCb3 inh: -9; MBD2 inh: -1; UHRF1 binding: 1; PLCg1 inh: -2

What do the screens show for `OC(c1ccccc1)(c1ccccc1)C1CCN(CCCOc2ccc(Br)cc2)CC1`?
LEDGF integ inh: 2; PLCb3 inh: 4; MBD2 inh: 0; UHRF1 binding: 3; PLCg1 inh: 4

What do the screens show for `CN(C)c1ccc(N=Nc2ccc(C(=O)O)cc2)cc1`?
LEDGF integ inh: 3; PLCb3 inh: -14; MBD2 inh: 0; UHRF1 binding: 29*; PLCg1 inh: -5

What do the screens show for `COc1ccc(N(C(=O)CS(=O)CC(=O)Nc2ccc(F)cc2)C(C(=O)NC2CCCCC2)c2cccs2)cc1` (configuration not stated)?
LEDGF integ inh: 15*; PLCb3 inh: 2; MBD2 inh: 0; UHRF1 binding: -2; PLCg1 inh: -3

How did O=S1(=O)c2c(NCc3ccco3)cccc2Oc2ccccc2CN1Cc1cn(Cc2cccc(F)c2)nn1 do in these assays?
LEDGF integ inh: 0; PLCb3 inh: -60; MBD2 inh: -4; UHRF1 binding: 1; PLCg1 inh: -37

How did CC1CCN(C(=O)c2ccc(S(=O)(=O)N3CCCC3)cc2)CC1 do in these assays?
LEDGF integ inh: -4; PLCb3 inh: -8; MBD2 inh: 2; UHRF1 binding: 41*; PLCg1 inh: 2

How did N=C1/C(=C/c2ccc(OCc3ccccc3)cc2)C(=O)N=C2SC(CC(=O)N3CCOCC3)=NN12 do in these assays?
LEDGF integ inh: 2; PLCb3 inh: -57; MBD2 inh: 7; UHRF1 binding: -1; PLCg1 inh: -29

How did COC(=O)c1cccc(COC(=O)c2cccnc2SC)c1 do in these assays?
LEDGF integ inh: -3; PLCb3 inh: 1; MBD2 inh: 2; UHRF1 binding: 34*; PLCg1 inh: -1
